Data: article PMC4336329 (PLoS ONE, 2015)
Screen size: about 310,000 compounds; about 14,000 (4.5%) showed an effect of 50% or more. Effects have a minus sign here. For the sample, strong results were picked, then their nearest neighbours and some compounds at random.

target: human ether-à-go-go-related gene (hERG) potassium channel (human, UniProt Q12809); test: primary screen, population patch clamp on CHO cells stably expressing hERG; higher = less effect of the substance
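Note: peak tail current of the secondary pulse compared with the same well before compound.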

Sequence of human ether-à-go-go-related gene (hERG) potassium channel (Q12809 whole entry, looked up): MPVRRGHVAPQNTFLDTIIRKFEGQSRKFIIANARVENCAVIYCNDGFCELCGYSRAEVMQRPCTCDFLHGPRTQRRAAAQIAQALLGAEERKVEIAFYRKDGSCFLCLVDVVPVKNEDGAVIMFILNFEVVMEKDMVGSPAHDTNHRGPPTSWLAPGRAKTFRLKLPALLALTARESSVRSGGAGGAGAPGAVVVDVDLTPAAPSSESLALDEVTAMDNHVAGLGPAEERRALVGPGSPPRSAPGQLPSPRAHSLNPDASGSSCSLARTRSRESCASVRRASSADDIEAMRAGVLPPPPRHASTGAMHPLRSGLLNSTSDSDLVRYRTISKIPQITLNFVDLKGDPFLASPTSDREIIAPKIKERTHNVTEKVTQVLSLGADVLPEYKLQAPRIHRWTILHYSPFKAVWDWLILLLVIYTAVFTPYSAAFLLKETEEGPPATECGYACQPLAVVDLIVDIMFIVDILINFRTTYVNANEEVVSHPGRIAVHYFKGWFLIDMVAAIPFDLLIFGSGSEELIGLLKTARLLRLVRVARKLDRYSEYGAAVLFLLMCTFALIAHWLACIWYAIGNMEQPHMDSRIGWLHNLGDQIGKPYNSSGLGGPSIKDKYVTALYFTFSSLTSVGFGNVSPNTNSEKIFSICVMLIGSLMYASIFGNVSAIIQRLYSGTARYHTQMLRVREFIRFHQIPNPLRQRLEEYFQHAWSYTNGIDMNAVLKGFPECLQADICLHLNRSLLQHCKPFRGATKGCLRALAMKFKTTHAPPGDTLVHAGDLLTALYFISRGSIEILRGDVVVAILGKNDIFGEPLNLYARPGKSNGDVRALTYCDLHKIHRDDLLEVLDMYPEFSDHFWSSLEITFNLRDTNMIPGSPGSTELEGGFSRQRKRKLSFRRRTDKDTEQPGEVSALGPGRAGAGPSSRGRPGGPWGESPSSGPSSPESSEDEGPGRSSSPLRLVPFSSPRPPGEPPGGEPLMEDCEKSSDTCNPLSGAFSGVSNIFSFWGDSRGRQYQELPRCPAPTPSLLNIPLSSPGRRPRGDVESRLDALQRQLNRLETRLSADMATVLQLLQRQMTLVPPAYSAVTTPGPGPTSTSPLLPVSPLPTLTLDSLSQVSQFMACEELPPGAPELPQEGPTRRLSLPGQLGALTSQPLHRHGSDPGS

Row | SMILES | hERG current change (%, negative = inhibition) at 10uM [%]
1 | Cc1ccc(-c2cc(C(F)(F)F)n3nc(C(=O)Nc4c(C)n(C)n(-c5ccccc5)c4=O)cc3n2)cc1 | -14.3
2 | CC(C)(C)C1CCC(=NNC(=O)CN(c2ccccc2)S(=O)(=O)c2ccccc2[N+](=O)[O-])CC1 (stereo not shown) | 6.69
3 | Clc1ccc2nc(C3CCN(Cc4nnnn4C4CCCCC4)CC3)[nH]c2c1 | -59.2
4 | Cc1ccccc1C(=O)N=c1c(C#N)cc2c(=O)n3cccc(C)c3nc2n1Cc1ccco1 | -46.2
5 | COc1ccc(C(=O)N2CCN(C(=O)Cc3ccccc3)CC2)cc1.O=C(O)C(=O)O | 0.269
6 | O=C1Cc2cc(NS(=O)(=O)c3cc(F)ccc3F)cc3c2N1CCC3 | -2.87
7 | COc1cccc(CNC(=O)Nc2cccs2)c1 | 11
8 | CCN1C(=O)c2ccccc2Sc2ccc(C(=O)NCCN3CCOCC3)cc21 | -5.49
9 | CC12CCC(C/C1=N\OC(=O)c1c(F)cccc1F)C2(C)C (stereo not shown) | -0.495
10 | Cc1nn(-c2ccc(C(=O)OC(C)C)cc2)c(C)c1[N+](=O)[O-] | 4.98
11 | COc1ccccc1-c1ccc(=O)n(CC(=O)NC(C)(C)C)n1 | 14
12 | CCN(CC)C(=O)C1CCCN(c2ccc([N+](=O)[O-])cc2/C=N/NC(=O)c2cccc([N+](=O)[O-])c2)C1 (stereo not shown) | -55.3
13 | N#Cc1ccc(CN2CCN(C(=O)c3cccc(S(=O)(=O)N4CCCCCC4)c3)CC2)cc1 | -75.8
14 | Cc1cc(C)c2sc(NC(=O)C3=COCCO3)nc2c1 | -11.6
15 | CCOC(=O)c1ccc2ncc(C(=O)OCC)c(NCCCN3CCOCC3)c2c1 | -47.3
16 | COc1ccc(Cc2c(O)nc(SCC(=O)NC34CC5CC(CC(C5)C3)C4)[nH]c2=O)cc1 | 4.4
17 | Cc1ccc2c(c1)CC1(CN2C)C(=O)NC(=O)N(CCc2ccccc2)C1=O (stereo not shown) | -15.2
18 | CN1CCN(C(=O)C23CCC(C)(c4nc5ccccc5nc42)C3(C)C)CC1 (stereo not shown) | -53.3
19 | CCCN=C(C)c1c(-c2ccccc2)[nH]n(-c2nc3ccccc3s2)c1=O | -7.79
20 | COc1cc(NC(=O)CN(C)S(=O)(=O)c2ccc3c(c2)CCC(=O)N3)cc(OC)c1 | -23.9
21 | COc1ccc(S(=O)(=O)N2CCCN(CCC(=O)Nc3cccc(C(F)(F)F)c3)CC2)cc1 | -69.6
22 | O=C(c1ccccc1Br)N1CCN(c2ccccn2)CC1 | 9.41

Row | SMILES | hERG current change (%, negative = inhibition) at 10uM [%]
23 | O=S(=O)(Cc1ccccc1)NCC1CCCN(Cc2ccc3nonc3c2)C1 (stereo not shown) | -51.2
24 | Cn1cnnc1SCCNS(=O)(=O)c1ccccc1 | 10.8
25 | CCc1cccc(NC(=O)CCc2c(C)nn(-c3ccc(N4CCOCC4)nn3)c2C)c1 | -51.4
26 | CC(C)Cn1cnc2c1c(=O)n(C)c(=O)n2C | 27.8
27 | COc1ccc(C(=O)OCC(=O)Nc2c(C)cccc2C)cc1 | 17.4
28 | Cc1ccc(S(=O)(=O)Oc2cccc(/C=N/n3cnnc3)c2)cc1 | -49
29 | CCCCn1c(N)c(N(CC(C)C)C(=O)c2cc(C)oc2C)c(=O)[nH]c1=O | 8.94
30 | CCCNC(=O)C(=O)N/N=C/c1ccc(OCc2ccccc2)cc1 | 26.9
31 | CCOc1ccc(NC(=O)COc2ccc3c(c2)CCC3)cc1OC | 3.04
32 | CCCCn1c(O)c(/C(C)=N/NC(=O)Nc2ccccc2)c(=O)[nH]c1=O | 7.7
33 | Cc1cccnc1NC(=O)C1CCN(S(=O)(=O)c2cccs2)CC1 | -6.07
34 | Cc1cccc(Nc2ccc(C(=O)N3CCOCC3)cn2)c1 | 10.7
35 | CC(=O)O[C@H]1C(=O)[C@@]2(C)C([C@H](OC(=O)c3ccccc3)[C@]3(O)C[C@H](OC(=O)[C@H](O)[C@@H](NC(=O)Cc4ccccc4)c4ccccc4)C(C)=C1C3(C)C)[C@]1(OC(C)=O)CO[C@@H]1C[C@@H]2O (stereo partly shown) | 16.6
36 | O=[N+]([O-])c1ccc(-c2cn(-c3ccccc3F)c(=S)[nH]2)cc1 | -3.28
37 | O=C(Nc1cccc(F)c1)c1cc(S(=O)(=O)NCCC2=CCCCC2)ccc1F | 17.4
38 | O=C(N/C(=C\c1ccc([N+](=O)[O-])cc1)C(=O)N1CCCCC1)c1ccco1 | -70.3
39 | Cc1ccc(NC(=O)COC(=O)CCc2c[nH]c3ccccc23)cc1[N+](=O)[O-] | 10.4
40 | Cc1cc(C)n(-c2nc(NCC3CCCO3)c3c4c(sc3n2)COC(C)(C)C4)n1 (stereo not shown) | -20.2
41 | S=C(Nc1ccccc1)Nc1nccs1 | 24.4
42 | O=[N+]([O-])c1ccc2c(c1)C(c1ccccc1)=NCCN2 | -69.1
43 | C[N+]1(CCC(C(N)=O)(c2ccccc2)c2ccccc2)CCCCC1.[Br-] | 10.7
44 | Cc1cccn2c(=O)c(C=O)c(N3CCN(c4ccccc4)CC3)nc12 | -55.4

Row | SMILES | hERG current change (%, negative = inhibition) at 10uM [%]
45 | COc1cc(CN2CCN(CCCc3ccccc3)CC2CCO)cc(OC)c1 (stereo not shown) | -71.1
46 | CCC(C)(C)NC(=O)c1cc(S(=O)(=O)N2CCCCC2)ccc1N1CCOCC1 | -13.4
47 | COc1ccc(NC(=O)CC(C)CC(=O)NCc2ccc(F)cc2)c(OC)c1 (stereo not shown) | -4.08
48 | O=C(NCCc1ccc(Cl)cc1)c1cccs1 | -3.58
49 | COCc1ccc(C(=O)N(C)CC2CCCN(CCc3ccc(Cl)cc3)C2)o1 (stereo not shown) | -78.9
50 | O=C(CN1CCC(n2nnc3cc(F)ccc32)CC1)NCCc1nc2ccccc2[nH]1 | -31.6
51 | Cc1cccn2c(=O)c(/C=C(\C#N)S(=O)(=O)c3ccccc3)c(N3CCN(C)CC3)nc12 | -45.5
52 | CC(C)Cn1c(N)c(C(=O)NCCN2CCOCC2)c2nc3ccccc3nc21 | -72.7
53 | CN(C)CCN(C(=O)CN1C(=O)c2ccccc2C1=O)c1nc2cc3c(cc2s1)OCCO3.Cl | -53.8
54 | COc1cccc(C(=O)NCC2(c3ccccc3)CCCC2)c1OC | 3.79
55 | Fc1ccc2nc(C3CCCCN3Cc3nc(CC4CC4)no3)[nH]c2c1 (stereo not shown) | 0.821
56 | Cc1cc(OCC(=O)NC2CCN(Cc3ccccc3)CC2)c2c(C)cc(=O)oc2c1 | -21.4
57 | COc1ccc(/C=N/n2c(=O)[nH]c3c([nH]c4ccc(Br)cc43)c2=O)cc1CN1CCOCC1 | 5.45
58 | CN(C)c1ccnc2sc3c(=O)n(-c4ccccc4)cnc3c12 | -17.9
59 | Fc1ccccc1Nc1ncnc2c1nnn2Cc1ccccc1 | -20
60 | Cc1cccc(OCCCCc2c(C)n[nH]c2C)c1C | 9.64
61 | O=C(OCC(=O)N(CCc1ccccc1)Cc1ccccc1)c1cc(S(=O)(=O)N2CCOCC2)ccc1F | -10.8
62 | CN1CCN(CC(=O)NN(Cc2ccccc2)c2ccccc2)CC1.O=C(O)C(=O)O | -14.2
63 | Cc1cc(C)nc(N2CCCC(C(=O)NCc3ccc4c(c3)OCO4)C2)n1 (stereo not shown) | 20.9
64 | O=C1c2ccccc2C(O)(Cc2ccccc2)N1Cc1ccco1 (stereo not shown) | 10.1
65 | O=C1NC(=Nc2ccccc2)/C(=C/c2ccco2)S1 | 12.4
66 | Cc1ccc(-n2nc(C)c3c(C)c(CCC(=O)O)c(C)nc32)cc1 | 12.6

Row | SMILES | hERG current change (%, negative = inhibition) at 10uM [%]
67 | COc1ccc(OC)c(NC(=O)C2CCN(C(=O)c3cccs3)CC2)c1 | 15.7
68 | COc1ccc(-c2nnc(SCC#N)o2)cc1 | 11.3
69 | COc1cccc(NC(=S)N(CCCN2CCOCC2)C(C)c2cc3ccccc3o2)c1 (stereo not shown) | -44
70 | N#C/C(=C\c1cc2c(cc1Br)OCO2)c1ccc(C(=O)O)cc1 | 13.2
71 | Cc1n[nH]c(C)c1CCNC(=O)C1CCC(=O)N(CCc2cccc(F)c2)C1 (stereo not shown) | 9.63
72 | CCOC(=O)c1cnc2ccccc2c1Nc1cccc(C(=O)O)c1.Cl | 15.3
73 | COc1ccc(Cl)cc1NC(=O)C(C)N1CCN(C/C=C/c2ccccc2)CC1.O=C(O)C(=O)O (stereo not shown) | -63.4
74 | C=CCN(CC(O)c1cccc([N+](=O)[O-])c1)C(C)CCc1ccccc1.Cl (stereo not shown) | -36.4
75 | COc1ccc(C(=O)c2c3ccccc3[n+]([O-])n2CCC[NH3+])cc1.O=C([O-])C(F)(F)F | -28.9
76 | O=C1CCCc2nn(-c3ccccc3)nc21 | 11.3
77 | COCCCn1c(C(=O)NC2CCCCC2C)cc2c(=O)n3cccc(C)c3nc21 (stereo not shown) | -12
78 | O=C(Cc1ccccc1)Nc1ncccc1Cl | 6.6
79 | C/C(=C\C(=O)c1ccccc1)NCc1ccc(F)cc1 | -22.7
80 | CC(=O)N1CCCc2ccccc21 | 15.5
81 | COc1ccc(NC2c3ccccc3C(=O)N2c2ccccn2)cc1Cl (stereo not shown) | -5.24
82 | CC(CCc1ccccc1)NCC#N.Cl (stereo not shown) | 18.9
83 | Oc1ccc(Br)cc1-c1cc(-c2ccc(Cl)cc2)n[nH]1 | 7.99
84 | O=C(NCc1ccccc1)c1cccc(NS(=O)(=O)c2cccc3cccnc23)c1 | 6.09
85 | Cc1csc(NC(=O)c2sc3nc(-c4cccs4)ccc3c2N)n1 | 5.65
86 | COc1ccc(N2CCN(C(=O)CNS(=O)(=O)c3ccc(Br)s3)CC2)cc1 | -27.6
87 | Cc1c(C(=O)NN2CCOCC2)oc2c1ccc1ccccc12 | 2.24
88 | Cc1c(C(=O)N(Cc2ccccc2)C2CCS(=O)(=O)C2)oc2ccccc12 (stereo not shown) | -38.5
